# PubChem BioAssay (NCI)
# Where “and” joins values, the source holds several entries; their conditions need not be identical. Equal values may be shown once. Compounds without any hit were thinned out: in the full panel of roughly 83,000, 20% have a hit.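 The test compound was applied at a single concentration to cells in 96-well plates for 48 hours, and percent growth was recorded.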 Calls of active or inactive are those of the source.
# System: M14 melanoma
# Assay: NCI-60 one-dose screen, 48 h (100 = growth as untreated, 0 = no growth, -100 = all killed)
# Details: 1 µM
# Protocol: Growth inhibition of the M14 human tumor cell line is measured as a screen for anti-cancer activity. Cells are grown in 96 well plates and exposed to the test compound for 48 hours. Compounds are tested at a single concentration, which is 10^-5 M for most compounds. The reported endpoint is percent growth (GI% or GIPRCNT), where numbers from 0 - 100% represent growth inhibition, and numbers from -100% - 0 represent cell death. For example, a value of 40 represents 60% growth inhibition. A value of 0 means no net growth occurred over the course of the experiment. A value of -40 indicates 40% of cells at the beginning of the experiment died by the end of the experiment. A value of -100 means all cells are dead at the end of the experiment.
# NCI-60 Human Tumor Cell Lines Screen was performed using the standard one-dose NCI protocol, which is described in more detail at https://dtp.cancer.gov/discovery_development/nci-60/default.htm.
# Compounds with GIPRCNT values below 10 were considered active. Activity score was based on GIPRCNT using the following formula: […]
# Score is 0 for GIPRCNT values of 100 or above, 50 for GIPRCNT values of 0, and 100 for GIPRCNT values of -100.
row,Compound,growth
1,CNC(=O)c1cc(Oc2ccc(CC(=O)Nc3cc(C(C)(C)C)nn3C)cc2)ccn1,96.5% (inactive)

# Same assay, conditions: 10 µM
row,Compound,growth
1,CNC(=O)c1cc(Oc2ccc(CC(=O)Nc3cc(C(C)(C)C)nn3C)cc2)ccn1,88% (inactive)
2,Cc1[nH]c(-c2nc3ccccc3[nH]2)c(C)c1C(=O)NC(C)C1CCCCC1 (stereo not given),83.1% (inactive)

# Same assay, conditions: 10 µM unless noted
row,Compound,growth
1,COc1ccccc1NC(=O)OCC#CCOC(=O)Nc1ccccc1OC,106% (inactive) and 95.5% (inactive)
2,CNC(=O)c1ccc(C)c(-n2c(C)cc(OCc3ccc(F)cc3F)c(Br)c2=O)c1,76.6% (inactive) and 98.4% (inactive)
3,Clc1nc(Oc2ccccc2)nc(-c2cn(-c3ccccc3)c3ccccc23)n1,71.1% (inactive)
4,CNc1ccc2nc3ccc(=[N+](C)C)cc-3sc2c1,3.79% (active) and -23.3% (active)
5,Cc1ccc(NCSc2ccc(Cl)cc2)cc1,76% (inactive) and 89% (inactive)
6,Nc1n[nH]c(=S)n1-c1ccc(Cl)cc1,101% (inactive)
7,CCN(CC)CCCC(CNc1ccnc2cc(Cl)ccc12)c1ccc(Cl)cc1 (stereo not given),-84.7% (active) and -71.4% (active)
8,O=S(=O)(Nc1ccccc1)C1CCCCC1,101% (inactive) and 99.5% (inactive)
9,Nc1ccccc1Nc1ccccc1,106% (inactive) and 102% (inactive)
10,O=C(c1ccc(Cl)cc1)C(NCCO)c1ccc(Cl)cc1 (stereo not given),101% (inactive) and 104% (inactive)
11,CCC(C)C1(C2CCCC2)NC(=O)NC1=O (stereo not given),98.4% (inactive) and 106% (inactive)
12,O=C(O)C1C2C=CC(C2)C1C(=O)O (stereo not given),115% (inactive) and 39.1% (inactive) and 105% (inactive)
13,O=S1(=O)CC(Br)C(Br)C1 (stereo not given),73.2% (inactive) and 87.5% (inactive)
14,Nc1ccc(N=Nc2ccc(S(=O)(=O)O)cc2)cc1S(=O)(=O)O,93.8% (inactive) and 117% (inactive)
15,CC1=C(/C=C/C(C)=C/C=C/C(C)=C/C(=O)Nc2ccc(O)cc2)C(C)(C)CCC1,53.5% (inactive)
16,CCOc1ccc(Nc2c3ccccc3nc3ccccc23)cc1,95% (inactive) and 19.4% (inactive) and 40.4% (inactive)
17,CC1(c2ccc3ccccc3c2)CCC(=O)O1 (stereo not given),117% (inactive)
18,Clc1ccc(NC(Nc2ccc(Cl)cc2)C(Cl)(Cl)Cl)cc1,71.1% (inactive) and 82.3% (inactive)

row,Compound,growth
1,CCOC(=O)c1c(C)oc(C)c(C(=O)OCC)c1=O,98.8% (inactive)
2,N#C/C(=C1C=C/C(=N/O)C(Br)=C/1)c1ccccc1,31.9% (inactive)
3,CCN(CC)CCNc1ccc(C)c2sc3ccccc3c(=O)c12 (tested in a mixture with another compound),-50.9% (active) and -40.5% (active)
4,C[N+](C)(C)CN1C(=O)c2ccccc2C1=O,103% (inactive)
5,CCN(CC)CCc1nc(-c2ccccc2)no1,87.9% (inactive) and 98.5% (inactive)
6,COc1cc(C(=O)c2ccc3c(c2)OCO3)cc(OC)c1OC,21% (inactive) and 19.9% (inactive)
7,Nc1ccccc1SC1CC(=O)N(c2cccc3ccccc23)C1=O (stereo not given),105% (inactive)
8,CCOC(=O)c1sc(N)nc1-c1ccccc1,99.7% (inactive)
9,COc1ccc2ccccc2c1/C=N/N1CCCCC1,108% (inactive)
10,CCCCCCCCCCCCCCCc1cc(O)ccc1N,101% (inactive) and 105% (inactive)
11,O=C(Nc1cccc(-n2ccc3c(NC(=O)c4ccccc4)nccc32)c1)c1ccc(Cl)c(C(F)(F)F)c1,-29.6% (active) and 64% (inactive)
12,O=C(O)CSCc1nc2ccccc2[nH]1,97.4% (inactive)
13,O=C1c2ccccc2C(=O)N1/N=C/c1ccc2c(c1)OCO2,99.7% (inactive)
14,CC(C)Cc1ccc(C(C)C(=O)NCc2ccc(Cn3c(=O)sn(CCCI)c3=O)cc2)cc1 (stereo not given),88.8% (inactive) and -66.9% (active)
15,CCN(CC)CCCC(C)Nc1cnc(C(=O)Nc2cc(F)cc3cccnc23)cn1 (stereo not given),21.9% (inactive) and -5.6% (active)
16,CC1=NN(c2ccccc2)C(=O)C1C(=O)c1ccccc1 (stereo not given),104% (inactive)
17,NC(=S)N/N=C(\c1ccc(Br)cc1)C1CC1,88% (inactive) and 84.1% (inactive)
18,Cc1ccc(-c2noc(C)n2)cc1,110% (inactive)

# Same assay, conditions: 100 µM
row,Compound,growth
1,Cc1[nH]c(-c2nc3ccccc3[nH]2)c(C)c1C(=O)NC(C)C1CCCCC1 (stereo not given),-73.2% (active)
